Source: the supplement of paper PMC6555819

tested on: VDR:RXRa (NR concentration 270 nM, RXRa partner concentration 90 nM); assay: PBM binding z-score (relative to random genomic background probes); higher = stronger binding; sequences stand for … in GC…GCGATTGACAGCGTAGAATGAAGG
Method: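 Protein-binding microarray (Agilent 4x180K custom design, double-stranded 60-nt probes: 5' GC cap, 34-nt variable region, 24-nt constant primer region; full probe sequence given). Purified or IVT nuclear receptor:RXRα heterodimers (3:1 NR:RXRα, mostly 270:90 nM) or homodimers were incubated for 1 h in PBS with 2% milk and no ligand, then detected with Alexa488 antibodies. Fluorescence from o1-orientation probes (~5 replicates averaged) was converted to z-scores against 500 random hg19 background probes. Variable regions are seed direct-repeat (DR0–DR5) sites, all their single-nucleotide variants and half-site ablations.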

Sequence | PBM binding z-score
CGTCCGAGGTCAGAGAGGTCAGTGAATGCCGAGT | 7.89
GCAGCCAGGTGAAACGCAGGTAACTCAGGGTGGC | -0.929
TAGCCTAGGTCATGGGCCAGAATACCACGCGAAC | 1.91
CCTACTGGGCCACGAAAGGTCATTGAGTCAGTGA | 4.67
CGAACTAGGTCATTGTCAGGACAGTGAATAGTAA | 2.52
CAAACTAGGTCACAGCGGTCAAAGTCCGTGCGTA | 5.9
CCTTACGGGTCACTCCAGGTTATAGAATCGGAGT | 4.17
CATACAGGGTTAGCTAGGCCAGAGTAGGGACGGC | 0.398
ACTAGCAGGCCAAGTTTGGGTCACTCATACAAAG | 0.68
CCGACTGGGGCAAGGTTATCATAACGCACAGCCA | 0.0882
ACTCGGAGGACCAAGGTCAGAGCTACGCCAGTGA | 1.34
GCTACCAGGCCATTTGGGTCACTCAATGACGGGC | 1.36
CCTACTGGGCCATTCAGAGATCATTGATCATATG | -0.415
TCATATAGGTAAATGCTAGGTGAAAGGCCGATCT | 0.727
TGAATGAGGTTAAAGATCAGGGGACGTGGCGTCG | 1.88
TAGCCTAGGTCAGATCGGGCCATTATACGCTATA | 1.6
GGAACGAGGGCAAGTTGATAGGAGAGTTTGATGG | 0.886
TAGGCTAGGTCATTGGGCCAGTATAGTACGCATC | 2.03
CCTAGCAGGCGAATCTGGGTCACTCAAGGCTTGA | -0.0504
CAAACTAGGTCACGGGAAGGTCAAAGTCCGCATG | 6.27

Sequence | PBM binding z-score
CGGACTAGGTCAGAACAGGACAGTGAAGGATGAT | 0.538
AGAATGAGGTAATTAAGATCAGGGAATTGCGGTC | 0.215
CCAGACAGCTGAGAAGGTAACTCAGCCTCGATTA | -0.312
ATCGAAAGGTCGAGGTTAGTATAGAGAAAGGGAA | 2.75
TCTGCTAGGTCAACGCTGGTCAGCTAATCTGCTA | 1.36
ATCGAAAGGTCGAGGTGAATATAGAGAAAGGGAA | 2.45
GCTAGCAGGCCATGTGGGTCACTCAATGACGGGC | 0.49
GATACACGGTCAGCTAGAGGCCAGAGTATGGAAA | -0.349
AGAATGAGGTTATACGTGGATCAGGGAAGAAAGT | 1.56
TCATATAGGTAACAGGTGAAAGTCGGTGTGGTAA | 0.96
CGTCGAAGGTCAAAGGTCAGTGAAGAGATGACGG | 6.4
CCTGCTAGGTCAATGGTTAGCTAAAGCAGCTCGC | 0.802
AGTCAAAGTTCAGGACGAGGCAACGTAAAGCACG | 1.93
CGTCCAAGGTCATAGGAGGGCAGTGAAGACAGAT | 5.36
AATACAGGGTCATCGTAGGCCAGAGTGCGCACAG | 5.15
TTACCAAGGTGAAATGTCGTTGATGCACGCCTTG | 0.159
ACTATCAGTTGAGACGAGGGCAACCGATAGGTTG | 0.625
CCTTCTGGGCCATCAGGTCATTGATATCAACGTT | 1.81
AAAGACAGGTGATGAAGGTAACTCAGGCTATCAT | 0.521
CAAACAGGGTCAGCTAGGCCAGAGTAGGGACGGC | 4.09
